The values that follow come from ChEMBL document CHEMBL3988442, “University of Dundee, Small-Polar-MMV Screening Library” (2021).

The campaign covered roughly 48,000 compounds. About 13,000 (27%) showed an effect of 50% or more. Some of the results follow.

For this assay, the system named is Wolbachia pipientis. Nature of the assay: Anti-Wolbachia Cell-Based Screen. The following applies: 5 µM. The format is functional. Also noted: scale not given: in the data most compounds retested in dose-response had high values.
Consider `CCNc1ccnc(N2Cc3cnc(CC(C)C)nc3C2)n1`, for which the “Percent Effect” value is recorded as 8.628%.

On to `Cc1cc(CNC(=O)c2cccs2)ccc1S(C)(=O)=O`, for which the “Percent Effect” value is -1.482%.

For `CN1C[C@@H](NC(=O)C2CC2)C[C@H]1c1nc(-c2cnccn2)no1`, the “Percent Effect” value is -3.142%.

Consider `Cc1ccc(Cl)c(C(C(=O)O)N(C)Cc2cnn(C)c2)c1` (stereo not drawn), for which the “Percent Effect” value is given as -5.56%.

For `Cc1ccoc1C(=O)N1CCc2ccc(=O)n(CCN(C)C)c2CC1.O=C(O)C(F)(F)F`, the “Percent Effect” value is 99.37%.

Turning to `Cc1ccc(-c2cc(N)c(=O)n(CC(=O)NC3CCCCC3)n2)s1`, the “Percent Effect” value is on record as -5.352%.

For `CCN(CC)C(=O)CCNC(=O)c1c[nH]c2ccc(OC)cc12`, the “Percent Effect” value is 24.42%.

On to `CN(Cc1cc(=O)c(O)co1)C1CCCN(c2ccccc2)C1` (stereo not drawn), for which the “Percent Effect” value is -2.476%.

On to `Cc1cc2c(cc1Cl)C=CC1(CCN(CC(=O)N3CCOCC3)CC1)O2`, for which the “Percent Effect” value was 104%.

As to `Cc1cccc(CNCc2c(C(C)C)nn(C)c2N2CCOCC2)n1`, the “Percent Effect” value is listed as -7.798%.

Consider `Cc1nn(C)cc1-c1nn2c(C(F)(F)F)nnc2s1`, for which the “Percent Effect” value was found to be 115.5%.

For `Cn1cc(-c2ccnc(NCC3CCCCO3)n2)cn1` (stereo not drawn), the “Percent Effect” value worked out at -0.1287%.

In the case of `COc1ccc2c(c1)CC(C1CCOCC1)N(C(=O)c1cnccn1)C2` (stereo not drawn), the “Percent Effect” value is on record as 143.6%.

Turning to `NC(=O)c1cc2c(nc1N1C[C@H]3OC(=O)N(C4CCCC4)[C@H]3C1)CCC2`, the “Percent Effect” value came to 94.23%.

Take `CC(C)(C)CN1CCCC12Cc1ccccc1CNC2=O` (stereo not drawn): the “Percent Effect” value turned out to be 188%.

`COCCN1CCC(C(=O)N(C)CCOc2ccc(C)cc2Cl)C1` (stereo not drawn): the “Percent Effect” value is -22.94%.

As for `CC(C)n1nc2c(cc1=O)CN(Cc1nnc(C3CC3)o1)CC2`, the “Percent Effect” value is 15.52%.

For `CN1C(=O)C(C)(C)COc2cc(NS(=O)(=O)c3ccccc3)ccc21`, the “Percent Effect” value is recorded as 19.53%.

For the compound `Cc1cc(Nc2ccc3c(c2)CC(=O)N3)nc(C(C)C)n1`, the “Percent Effect” value was 5.406%.

Regarding `Cl.Cl.O[C@@H]1C[C@@](CNCc2ccc(Cl)cc2)(COc2cccnc2)C[C@@H]1O`, the “Percent Effect” value is reported as -11.4%.

In the case of `COc1ccc(CCNC(=O)NC2CC(=O)N(c3ccccc3)C2)cc1` (stereo not drawn), the “Percent Effect” value is 13.52%.

Turning to `CCS(=O)(=O)CCNC(=O)NCc1ccccc1-n1cccn1`, the “Percent Effect” value is reported as -14.43%.

Regarding `C=Cn1ncc(CN2C[C@@H]3C[C@@H](O)CN3C[C@@H]2Cc2ccccc2)c1C`, the “Percent Effect” value was determined as 135.2%.

As for `O=C(NCC(F)(F)F)c1nnn(-c2ccccc2)c1C(F)(F)F`, the “Percent Effect” value is on record as -4.958%.

Regarding `Cc1cccn2c(=O)cc(CSCC(=O)Nc3nnc(C(C)C)s3)nc12`, the “Percent Effect” value stood at 100.1%.

For `CCC1CCCN(CC(=O)Nc2oc(C)c3c(C)n[nH]c(=O)c23)C1` (stereo not drawn), the “Percent Effect” value is 7.246%.

As for `O=C(NCCc1cccc(F)c1)NCC(O)c1cccc(F)c1` (stereo not drawn), the “Percent Effect” value is 4.017%.

`O=C(NCCCn1cncn1)c1ccc(-c2ccccc2)[nH]c1=O`: the “Percent Effect” value was -1.732%.

Consider `COc1ccc(C(C)NC(=O)Nc2nnc(C)s2)c(OC)c1` (stereo not drawn), for which the “Percent Effect” value is 5.487%.

Turning to `CN(Cc1cnccn1)CC1CCOc2ccccc2C1` (stereo not drawn), the “Percent Effect” value is 5.577%.

Turning to `Cc1cc(C2CCCN(C(=O)COc3ccc(F)cc3F)C2)n[nH]1` (stereo not drawn), the “Percent Effect” value is -1.844%.

For the compound `COCc1n[nH]c2c1CN(Cc1cccs1)C2.O=C(O)C(F)(F)F`, the “Percent Effect” value was 1.549%.

Consider `CN1CCC2(CC1)Cc1ccccc1CN(C(=O)CN)C2`, for which the “Percent Effect” value came to 99.69%.

For `Cn1ccc(C(=O)N2C[C@@H]3CCN(c4cnccn4)C[C@@H]3C2)n1.O=C(O)C(F)(F)F`, the “Percent Effect” value was determined as 6.862%.

`CN(CCc1ccncc1)C(=O)C1CSCN1C(=O)C1CCCC1` (stereo not drawn): the “Percent Effect” value was determined as -15.81%.

As to `COc1ncccc1NC(=O)N1CCC(CN2CCOCC2)CC1`, the “Percent Effect” value was 40.61%.

Take `CCOC(=O)[C@]12CCCN(Cc3cccs3)C[C@H]1CN(CC(C)C)C2.O=C(O)C(F)(F)F.O=C(O)C(F)(F)F`: the “Percent Effect” value stood at 98.32%.

As to `CC(O)CNC(=O)NCc1cccnc1OC1CCCC1` (stereo not drawn), the “Percent Effect” value is listed as 3.42%.

In the case of `CC[C@H]1CN(C(=O)c2cccnc2)CC[C@H]1CC(=O)NCCOC`, the “Percent Effect” value is listed as -6.846%.

On to `O=S(=O)(C1CC1)N1CCOC2(CCCN(c3cccc(F)c3)C2)C1` (stereo not drawn), for which the “Percent Effect” value came to 7.053%.

As for `COc1ccc(C2CCN(C(=O)c3ncccc3OC(C)C)C2)cc1` (stereo not drawn), the “Percent Effect” value is on record as 4.794%.

For `COc1c(CNCCC(=O)NC2CCCC2)c(C(C)C)nn1C`, the “Percent Effect” value was found to be 98.08%.

For the compound `CCc1nc(CC)n(CC(=O)N(CC)CC)n1`, the “Percent Effect” value is given as -1.582%.

For the compound `CC(=O)CN1CCC2(CC1)c1ccccc1[C@@H](N1CCSCC1)[C@@H]2O`, the “Percent Effect” value is reported as -3.937%.

For the compound `CC(=O)Nc1nc(C(=O)NCCOc2ccccc2F)cs1`, the “Percent Effect” value is listed as -9.068%.

In the case of `COc1ccccc1CC1CCCN(C(=O)c2cn[nH]c2C)C1` (stereo not drawn), the “Percent Effect” value was -7.935%.

Take `Cc1nc(CNC(=O)Cn2nc(-c3ccc(F)cc3)oc2=O)cs1`: the “Percent Effect” value worked out at -1.04%.

For `NS(=O)(=O)c1ccc(NC(=O)CSc2ccc3c(c2)CCC3)cc1`, the “Percent Effect” value is 16.99%.

In the case of `Cc1nn(CCC(=O)NC(C(=O)O)c2c(C)n[nH]c2C)c(C)c1C` (stereo not drawn), the “Percent Effect” value was determined as 9.182%.

Turning to `CC(C)c1noc(CN2CCN(C(=O)c3cccnc3O)CC2)n1`, the “Percent Effect” value worked out at 109.3%.

`CN(Cc1ccoc1)c1ccc(-c2nccn2C)nn1`: the “Percent Effect” value is on record as -4.933%.

Consider `CC(CCc1ccccc1)NC(=O)CNCCCN1CCOCC1.O=C(O)C(=O)O` (stereo not drawn), for which the “Percent Effect” value was found to be 7.217%.

With `CCn1c(CN(C)C)nnc1C1CCN(Cc2cccc(F)c2F)CC1`, the “Percent Effect” value is 8.209%.
